Assay outcomes (PubChem)
C diff growth: C. difficile growth inhibitors, primary screen, HTS. Clostridium difficile clinical isolate growth, OD600, 24 h; stronger effect = lower value. growth activity, negative = inhibition, % at 16 µg/mL (by protocol). 86,000 compounds, 0.25% hits. AID 1259249, 2017;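 active means mean growth activity at or below -80% and every replicate also at or below -80%; inconclusive means mean at or below -80% but some replicate above -80%; inactive means mean growth activity above -80%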;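 further: 0% = DMSO wells and -100% = levofloxacin 16 µg/mL wells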
Pf Dd2 inh: P. falciparum Dd2 growth inhibitors, primary screen, SYBR Green fluorescence, single dose replicates. 72 h; stronger effect = lower value. activity change, % at 10 µM. 94,000 compounds, 2.3% hits; in the data active means activity change below about -80%; inconclusive means no clear call, values can overlap the other calls
T cruzi growth-1: T. cruzi intracellular proliferation inhibitors, primary screen, cell-based, beta-gal Tulahuen parasites, NIH3T3 host, luminescence. inhibition, % at 8.34 µM. T. cruzi beta-gal in NIH3T3, GalScreen luminescence, 90 h. 77,000 compounds, 5.9% hits. AID 624255, 2012;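 active means mean inhibition above about 93%, with at least 55% of replicates each passing it, limit read from the data, passing the limit was not always enough; inconclusive means only one of those two conditions holds; inactive means neither condition holds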
T cruzi growth-2: T. cruzi intracellular proliferation inhibitors, confirmation, cell-based, NIH3T3 host, beta-gal parasite, luminescence, cherry-pick | shares compounds with T cruzi growth-1 | T. cruzi beta-gal in NIH3T3, GalScreen luminescence, 90 h | inhibition, % at 8.35 µM | 5,600 compounds, 72% hits;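 active means mean replicate inhibition above about 95% and at least 55% of replicates individually reaching it, limit read from the data; inconclusive means only one of the two criteria is met; inactive means neither criterion is met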
T cruzi growth-3: inhibitors of intracellular T. cruzi replication, confirmation, NIH3T3 host cells, beta-gal parasites, cherry-pick, set 2 | shares compounds with T cruzi growth-1 | T. cruzi beta-gal in NIH3T3, GalScreen luminescence, 90 h | inhibition, % at 2.09 µM | 5,600 compounds, 21% hits;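 active means mean inhibition above about 95%, with at least 55% of replicates also reaching it, limit read from the data; inconclusive means meets just one of the two conditions; inactive means meets neither condition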;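 further: plate controls were neutral control median for no effect and positive control median for full effect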
3T3 cytotox: cytotoxicity in mouse NIH/3T3 fibroblasts, confirmation, cytotoxicity control for T. cruzi proliferation inhibitor project, cell-based, cherry-pick, single point; cytotoxicity (signal decrease), % at 8.35 µM; 5,600 compounds, 14% hits; NIH/3T3 viability, CellTiter-Glo ATP luminescence, 90 h; AID 651742, 2012; shares compounds with T cruzi growth-1;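 active means mean signal decrease across replicates above about 35% based on untreated-well scatter, with enough replicates individually passing, limit read from the data; inconclusive means no rule stated though some were filed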;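 further: 0% = median of neutral control wells and 100% = median of positive control wells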
3T3 cytotox 2: NIH/3T3 fibroblast cytotoxicity, confirmation, cytotoxicity control, cell-based, cherry-pick, single point, set 2 | AID 651744, 2012 | NIH/3T3 viability, CellTiter-Glo ATP luminescence, 90 h | shares compounds with T cruzi growth-1 | inhibition, % at 24.9 µM | 5,600 compounds, 56% hits;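 active means mean loss of cell viability signal at or above a set limit, and enough replicates individually reaching it; inconclusive means meets only the mean limit or only the replicate share; inactive means meets neither condition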;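 further: 0% = median of neutral control wells and 100% = median of positive control wells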
* marks the source's active call; other numbers are inactive results; ? = inconclusive; . = no result given. A selection: hits, their analogues and other compounds. The true share with any hit is near 6.8%.

SMILES | C diff growth | Pf Dd2 inh | T cruzi growth-1 | T cruzi growth-2 | T cruzi growth-3 | 3T3 cytotox | 3T3 cytotox 2
Cc1cccc(S(=O)(=O)N2CC[C@@H]3[C@H](CO)N(C)c4ccc(Br)cc4[C@@H]32)c1 | -1 | 24 | ? | 111* | 31 | 24 | -2
O=C(c1ccccn1)N1CC[C@@H]2[C@@H](CO)Nc3ccc(C#Cc4cccnc4)cc3[C@@H]21 | -10 | 18 | 31 | . | . | . | .
O=C(C[C@@H]1CC[C@H]2[C@@H](COC[C@H](O)CN2S(=O)(=O)c2ccc(Cl)cc2)O1)NCc1ccc(Cl)c(Cl)c1 | . | -7 | 59 | . | . | . | .
CN1C(=O)c2cc(NC(=O)c3cccc(Cl)c3)ccc2OC[C@H]2O[C@@H](CC(=O)NC3CCCCC3)CC[C@@H]21 | 2 | 8 | . | . | . | . | .
C[C@@H]1CN([C@H](C)CO)S(=O)(=O)c2ccc(C#CC(C)(C)O)cc2O[C@H]1CN(C)Cc1ccc(-c2ccccc2)cc1 | 15 | -84* | 121* | 89 | 110* | 118* | 107*
C[C@@H]1CN([C@@H](C)CO)C(=O)c2cc(NS(=O)(=O)c3cn(C)cn3)ccc2O[C@H]1CN(C)S(=O)(=O)c1cccs1 | . | 25 | -21 | . | . | . | .
COc1cccc(NC(=O)N[C@H]2CC[C@@H](CC(=O)Nc3ccccc3)O[C@H]2CO)c1 | -2 | -2 | . | . | . | . | .
C[C@@H]1CN([C@H](C)CO)C(=O)c2cc(NC(=O)Nc3ccccc3)ccc2O[C@@H](C)CCCCO[C@@H]1CN(C)CC1CCCCC1 | 12 | ? | 87 | . | . | . | .
COc1ccc(S(=O)(=O)Nc2ccc3c(c2)[C@@H]2C[C@H](CC(=O)NCC4CC4)O[C@@H](CO)[C@@H]2O3)cc1 | . | 5 | -25 | . | . | . | .
O=C(C[C@@H]1CC[C@@H](NC(=O)NC2CCCC2)[C@H](CO)O1)NCc1ccc(F)cc1 | . | -2 | 64 | . | . | . | .
O=C(C[C@H]1CC[C@@H]2[C@H](COC[C@@H](O)CN2CC2CCCC2)O1)NCc1ccc(Cl)cc1 | -7 | -48 | . | . | . | . | .
C[C@H]1CN([C@@H](C)CO)S(=O)(=O)c2ccc(-c3ccccc3F)cc2O[C@H]1CN(C)Cc1cncnc1 | -8 | 1 | -8 | . | . | . | .
C[C@H](CO)N1C[C@H](C)[C@H](CN(C)Cc2ccccc2)Oc2cc(C#Cc3ccccn3)ccc2S1(=O)=O | -5 | -78 | 107* | 109* | 90 | 4 | -7
CN1C(=O)c2cc(NC(=O)c3ccc(C(F)(F)F)cc3)ccc2OC[C@H]2O[C@H](CC(=O)NC3Cc4ccccc4C3)CC[C@H]21 | . | -27 | 77 | . | . | . | .
CCC(=O)N1[C@H](CO)[C@@H](c2ccccc2)C12CN(Cc1ccccc1F)C2 | 4 | -41 | . | . | . | . | .
COc1ccc(S(=O)(=O)Nc2ccc3c(c2)C(=O)N([C@H](C)CO)C[C@@H](C)[C@H](CN(C)Cc2ccc(Cl)c(Cl)c2)O3)cc1 | 8 | 1 | 120* | 102* | 22 | 9 | 104*
C[C@@H]1CN([C@@H](C)CO)C(=O)CCCn2cc(nn2)CO[C@H]1CN(C)C(=O)c1ccc(N2CCN(C)CC2)cc1 | -2 | -2 | ? | 35 | 5 | -23 | 1
COc1ccccc1-c1ccc2c(c1)O[C@H](CN(C)C)[C@@H](C)CN([C@@H](C)CO)S2(=O)=O | -8 | -7 | 106* | 98* | 36 | 13 | 46*
C[C@H]1CN([C@@H](C)CO)C(=O)c2cccc(NC(=O)Nc3ccccc3)c2O[C@H]1CN(C)C(=O)Nc1ccc2c(c1)OCO2 | . | -17 | 21 | . | . | . | .
COc1ccc2c3c(n(C)c2c1)[C@H](CO)N(CC1CCCCC1)CC31CN(C(C)=O)C1 | 5 | -70 | . | . | . | . | .
COC(=O)[C@]1(Cc2ccccc2N=[N+]=[N-])N=C(c2ccc(OCCCO)cc2)O[C@@H]1c1ccccc1 | -2 | . | . | . | . | . | .
C[C@@H]1CN([C@@H](C)CO)S(=O)(=O)c2ccc(-c3cncnc3)cc2O[C@@H]1CN(C)Cc1ccccc1 | -5 | 0 | 62 | . | . | . | .
C/C=C/c1ccc([C@H]2[C@@H](CO)N3CCCCN(C(=O)Nc4ccccc4F)C[C@@H]23)cc1 | -3 | 21 | 110* | 98* | 52 | -13 | 2
CCCNC(=O)Nc1ccc2c(c1)C(=O)N(C)C[C@H](OC)[C@@H](C)CN(C(=O)c1ccccc1F)[C@@H](C)CO2 | . | 21 | -98 | . | . | . | .
C[C@H]1CN([C@@H](C)CO)S(=O)(=O)c2ccc(C#CCN(C)C)cc2O[C@@H]1CN(C)C(=O)C1CCC1 | -3 | 1 | 105* | 106* | 95 | 3 | -9
SMILES | C diff growth | Pf Dd2 inh | T cruzi growth-1 | T cruzi growth-2 | T cruzi growth-3 | 3T3 cytotox | 3T3 cytotox 2
O=C(C[C@H]1C[C@@H]2c3cc(NC(=O)c4cccnc4)ccc3O[C@@H]2[C@H](CO)O1)NCc1cccnc1 | . | 11 | 98* | 15 | -21 | 6 | 7
C[C@H]1CCCCO[C@H](CN(C)C(=O)Nc2cccc3ccccc23)[C@@H](C)CN([C@@H](C)CO)C(=O)c2cc(NC(=O)Nc3ccccc3)ccc2O1 | 9 | -9 | ? | 106* | 113* | 1 | -9
N#C[C@H]1[C@@H](c2ccc(-c3ccccc3)cc2)[C@@H](CO)N1C(=O)Cc1ccccc1 | 5 | 14 | 49 | . | . | . | .
C[C@@H]1CN([C@H](C)CO)C(=O)c2cc(C3=CCCC3)cnc2O[C@@H]1CN(C)C(=O)Cc1ccncc1 | -2 | -31 | 96* | 25 | -13 | -9 | 28*
C[C@H]1CN([C@@H](C)CO)C(=O)c2cc(C#CCC3CCCC3)cnc2O[C@@H]1CN(C)Cc1ccccn1 | -32 | -56 | 104* | 101* | 46 | 6 | 107*
OC[C@@H]1[C@@H](c2ccc(-c3ccc(F)cc3)cc2)[C@@H]2CN(CCC(F)(F)F)CCCCN12 | 25 | -29 | 48 | . | . | . | .
O=C(Cc1ccncc1)N1C[C@@H]2N[C@H](C1)C2c1ccc(-c2cccc(F)c2)cc1 (stereo not given in full) | 10 | -57 | . | . | . | . | .
N#Cc1cccc(-c2ccc(C3[C@@H]4CN(C(=O)C5CCCC5)C[C@H]3N4)cc2)c1 (stereo not given in full) | 13 | -69 | . | . | . | . | .
